Screening results: PubChem BioAssay, Johns Hopkins Ion Channel Center
KCNQ2 block: blocks the rat KCNQ2 potassium channel | AID 2156 | B-score at 10 µM | CHO-K1 KCNQ2, FluxOR thallium flux, 20 min; active compounds read low | 310,000 compounds, 1.1% hits | O88943;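 active = fluorescence ratio B-score at most minus 3 library SDs, with starting brightness B-score within 2 library SDs, cut at about -5.5 in these data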
Target sequence (O88943 whole entry, looked up): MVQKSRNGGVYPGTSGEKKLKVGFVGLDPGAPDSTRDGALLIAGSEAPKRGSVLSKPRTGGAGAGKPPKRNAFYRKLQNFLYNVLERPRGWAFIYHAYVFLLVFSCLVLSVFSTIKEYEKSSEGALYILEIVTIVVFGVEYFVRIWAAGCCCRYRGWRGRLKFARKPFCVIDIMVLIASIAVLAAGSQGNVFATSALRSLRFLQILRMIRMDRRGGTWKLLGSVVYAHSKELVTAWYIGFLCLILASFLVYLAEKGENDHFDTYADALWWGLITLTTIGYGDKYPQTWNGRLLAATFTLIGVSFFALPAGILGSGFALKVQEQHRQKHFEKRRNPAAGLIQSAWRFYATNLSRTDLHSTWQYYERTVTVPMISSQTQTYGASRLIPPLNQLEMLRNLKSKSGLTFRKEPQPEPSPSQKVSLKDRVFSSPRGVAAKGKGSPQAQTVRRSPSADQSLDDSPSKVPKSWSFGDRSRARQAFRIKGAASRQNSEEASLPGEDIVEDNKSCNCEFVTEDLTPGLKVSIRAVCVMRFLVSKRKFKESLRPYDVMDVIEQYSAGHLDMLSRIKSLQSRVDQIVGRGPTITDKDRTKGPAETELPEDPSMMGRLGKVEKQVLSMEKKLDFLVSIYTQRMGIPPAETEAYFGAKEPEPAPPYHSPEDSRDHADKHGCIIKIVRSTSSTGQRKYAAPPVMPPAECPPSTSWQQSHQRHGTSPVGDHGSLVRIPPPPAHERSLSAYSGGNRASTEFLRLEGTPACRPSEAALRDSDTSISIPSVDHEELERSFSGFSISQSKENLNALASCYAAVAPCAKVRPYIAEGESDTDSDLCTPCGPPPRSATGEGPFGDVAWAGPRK
KCNQ2 enhance: potentiators of rat KCNQ2 potassium channel | O88943 | CHO-K1 KCNQ2, FluxOR thallium flux fluorescence; active compounds read high | B-score at 10 µM | 310,000 compounds, 0.54% hits;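 active = fluorescence ratio B-score at least 3 SD of library B-scores, with initial fluorescence B-score within 3 of them, cut at about 5.3 in these data; same plate scores as AID 2156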;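 note: B-score of peak minus minimum over baseline fluorescence ratio after K+ and Tl+ stimulus; positive B-score means potentiation of KCNQ2 with more thallium influx and brighter signal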
Kir21 conf inh: confirmation of mouse Kir2.1 potassium channel inhibitors. shares compounds with KCNQ2 enhance. Kir2.1-expressing cells, FluxOR thallium flux fluorescence; active compounds read low. Tl flux remaining, % of negative control (active compounds read low), % at 10 µM. 2,300 compounds, 41% hits. AID 2032;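 active = Primary-screen hit whose thallium flux fell at least 3 control SD below untreated wells in both duplicates, with normal baseline fluorescence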
HEK293 Tl flux: parental HEK293 activity in Kir2.1 inhibitor counter-screen. shares compounds with KCNQ2 enhance. 2,300 compounds, 19% hits. parental HEK293 cells, FluxOR thallium flux fluorescence; 0% = unstimulated blank wells. FluxOR signal as % of negative control (100 = no effect), % at 10 µM;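 active = dye signal at least 3 control SD above or below untreated wells in both duplicates, raw fluorescence within 3, either direction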;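 note: percent is based on the flux ratio of peak minus minimum fluorescence over baseline F0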
CHO-K1 ctr: counter-screen for KCNQ2 potentiators: effect in parental CHO-K1 cells. activity increase over 3SD of controls, % at 10 µM. FluxOR thallium flux fluorescence; zero = vehicle mean+3SD, 100% = vehicle-minus-blank window. 1,200 compounds, 43% hits. shares compounds with KCNQ2 enhance;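 active = signal rise of at least 3 SD above the untreated control mean, in both duplicate wells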;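 note: counter screen of KCNQ2 potentiator hits so any rise reflects channel-independent effects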
KCNQ1 pot spec: tests whether KCNQ2 potentiators also act on human KCNQ1 | CHO KCNQ1 stable, FluxOR thallium flux fluorescence; beyond 3SD, as % of vehicle-control signal | activation over 3SD threshold, % at 10 µM | shares compounds with KCNQ2 enhance | 1,200 compounds, 28% hits | AID 2283;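 active = fluorescence ratio rise of at least 3 SD of vehicle wells above their mean, in both replicate wells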
KCNQ2 pot conf: rat KCNQ2 channel potentiator confirmation; shares compounds with KCNQ2 enhance; CHO-KCNQ2 cells, FluxOR thallium flux fluorescence; potentiation, less the hit threshold, % at 10 µM; 1,200 compounds, 68% hits; AID 2287;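 active = fluorescence ratio rising 3 SD or more over the vehicle control mean in both replicates, plus primary screen hit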;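 note: peak minus minimum thallium fluorescence divided by baseline after K/Tl stimulus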
Kir21 spec: tests whether KCNQ2 potentiators also affect mouse Kir2.1; shares compounds with KCNQ2 enhance; HEK293 Kir2.1, FluxOR thallium flux fluorescence; activity over 3SD threshold, % at 10 µM; 1,200 compounds, 2% hits; AID 2345;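 active = fluorescence ratio rise of at least 3 SD above the vehicle-control mean, seen in both replicates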
KCNQ2 W236L pot: rat KCNQ2 W236L mutant potentiation by KCNQ2 potentiators. shares compounds with KCNQ2 enhance. CHO KCNQ2-W236L, automated patch clamp current. current increase over 3SD of negative controls (%), active compounds read high, % at 25 µM. 940 compounds, 10% hits. AID 2558;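 active = current increase at least 3 SD of the untreated controls above them in both duplicate recordings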
Large screens that a line does not name were inactive (follow-up assays come after a bar, where shown). This is a sample that favours compounds with a hit; in the whole collection about 1.6% have one here.

CC(C)Cc1ccc(/C(=N/O)C(=O)O)s1	KCNQ2 enhance 7.08 | Kir21 conf inh inactive | HEK293 Tl flux inactive | CHO-K1 ctr 23.2 | KCNQ1 pot spec inactive | KCNQ2 pot conf 26.7 | Kir21 spec inactive | KCNQ2 W236L pot inactive
COc1ccc(S(=O)(=O)NNc2nc(C)cc(C)n2)cc1[N+](=O)[O-]	none
FC(F)(F)c1cccc(Cc2noc(CN3CCC(c4ccncc4)CC3)n2)c1	none (no result: KCNQ2 enhance)
O=C(NCCCCc1ccccc1)c1ccc(Br)cc1	none
COc1ccccc1N1CCN(C2CCCN(C(=O)CCc3cnn(C)c3)C2)CC1 (centres undefined)	none
Cc1c(NC(=O)COC(=O)c2cc(-c3cccc4ccccc34)nc3ccccc23)c(=O)n(-c2ccccc2)n1C	none (no result: KCNQ2 enhance)
O=C(Cc1cccc2ccccc12)Nc1ccc(O)cc1C(=O)O	none (no result: KCNQ2 enhance)
COc1ccc(CCNC(=O)CN2c3cccc4cccc(c34)S2(=O)=O)cc1OC	none
Cn1/c(=N\NC(=O)C2CCCCC2)sc2ccccc21	KCNQ2 enhance 9.9 | Kir21 conf inh inactive | HEK293 Tl flux inactive | CHO-K1 ctr inactive | KCNQ1 pot spec inactive | KCNQ2 pot conf 0.0 | Kir21 spec inactive | KCNQ2 W236L pot inactive
Cc1c(C(=O)NC2CCN(Cc3ccccc3)C2)oc2c(Cl)cccc12 (centres undefined)	none (no result: KCNQ2 enhance) | Kir21 conf inh inactive | HEK293 Tl flux inactive
COC(=O)C1=C(C)N(Cc2ccccc2)C(=NCc2ccc(OC)cc2)N[C@H]1c1cccc(F)c1	none (no result: KCNQ2 enhance) | Kir21 conf inh 26% | HEK293 Tl flux inactive
S=c1[nH]nc(-c2n[nH]c3c2CCC3)n1/N=C/C=C/c1ccccc1	none (no result: KCNQ2 enhance)
CN(C(=S)Nc1ccc(F)cc1)C(c1ccccc1)c1ccccc1	none (no result: KCNQ2 enhance)
COc1ccc(CNC(=O)CN(c2cccc([N+](=O)[O-])c2)S(C)(=O)=O)cc1	none (no result: KCNQ2 enhance)
O=C(NNc1ccc([N+](=O)[O-])cc1)C1CC2CCCC(C1)C2=O (centres undefined)	none
CN(C(=O)c1cccc(COc2ccc(Cl)cc2Cl)c1)c1ccccc1	none (no result: KCNQ2 enhance) | Kir21 conf inh inactive | HEK293 Tl flux inactive
COc1ccc(Cc2noc(CN3CCN(Cc4cccc(Cl)c4)CC3)n2)cc1OC	KCNQ2 enhance 7.2 | Kir21 conf inh inactive | HEK293 Tl flux inactive | CHO-K1 ctr 43 | KCNQ1 pot spec inactive | KCNQ2 pot conf inactive | Kir21 spec inactive
Fc1ccc(-c2csc(NC(=S)Nc3ccccc3)n2)cc1	KCNQ2 enhance 8.8 | Kir21 conf inh inactive | HEK293 Tl flux inactive | CHO-K1 ctr 26 | KCNQ1 pot spec inactive | KCNQ2 pot conf inactive | Kir21 spec inactive | KCNQ2 W236L pot inactive
COc1ccc(/C=C/c2cc(=O)c3cc(Cl)ccc3o2)cc1	none (no result: KCNQ2 enhance) | Kir21 conf inh inactive | HEK293 Tl flux inactive
CC(NC(=O)CC1CCCCC1)c1ccccc1 (centres undefined)	KCNQ2 enhance 5.3 | Kir21 conf inh inactive | HEK293 Tl flux inactive | CHO-K1 ctr inactive | KCNQ1 pot spec inactive | KCNQ2 pot conf 7.1 | Kir21 spec inactive | KCNQ2 W236L pot inactive
Oc1ccc(Br)cc1C=Nc1ccc(Cl)cc1	none
CCCCn1c(-c2ccccc2)cnc1SCC(=O)NCCc1ccc(OC)c(OC)c1	none (no result: KCNQ2 enhance) | Kir21 conf inh 56.0% | HEK293 Tl flux inactive
O=C(Oc1cccc(OC(=O)c2ccco2)c1)c1ccco1	none | Kir21 conf inh 51% | HEK293 Tl flux inactive
COc1ccc(-c2cnc(SCC(=O)Nc3cc(C)on3)n2Cc2ccco2)cc1	none (no result: KCNQ2 enhance)
